# Results taken from PubChem BioAssay (NCATS).
# “And” between values parts separate entries of the source, which are not always exact repeats. Equal entries are not always repeated. Results filed as inconclusive are left out. Where a call stands in place of a potency, no number is given. The source made the active and inactive calls. Unless noted, the call rests on the fitted dose curve; in most records, active means well fitted inhibition curve with a large enough effect; inconclusive means small, poorly fitted or top-dose-only effect; inactive means flat fitted curve, though single readings scatter.
# What was measured:
# [1] = qHTS drug screen for cell cycle checkpoint inhibitors in PARPi-resistant BRCA-mutant ovarian cancer cell lines. (AID 1963452; calls by dose curve); conditions: PEO1/OlaR viability, CellTiter-Glo luminescence, 96 h, stronger effect = lower value
# In short: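 PEO1, PEO4 and PEO1/OlaR ovarian cancer cells, 600 per well, exposed 96 h at 37C to a dilution series. Viability read by CellTiter-Glo luminescence, normalized to DMSO and empty wells; activity summarized as Z-AUC.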
# [2] = qHTS for identification of novel therapeutic agents for treatment of microphthalmiaassociated transcription factor (MiT) renal cell carcinoma (RCC) (AID 1963991); conditions: CellTiter-Glo, 48 h, stronger effect = lower value
# In short: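 Three TFE3-fusion RCC cell lines (UOK109, UOK124, UOK145), 500 cells/well, were exposed to the 1912-compound MIPE 4.0 library for 48 hours at 37 C. Viability was read by CellTiter-Glo luminescence, normalised to DMSO (100%) and empty wells (0%), with 11-concentration curve fits.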
# 7G8 = assay: qHTS profiling for inhibitors of Plasmodium falciparum proliferation (AID 504749); further: nearly all actives have a fitted effect of over 60% in size; further: potency means the concentration at half of the fitted maximal effect; conditions: P. falciparum in erythrocytes, SYBR Green DNA, 72 h; series mostly up to 28.7 µM
# In short: (§1)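 In a 72 h erythrocytic culture (37 C, humidified, 5% CO2) at 2.5% hematocrit and 0.3% starting parasitemia, compounds were tested; SYBR Green I in detergent lysis buffer stained parasite DNA overnight.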
# ATS189 = assay: as above; conditions: P. falciparum in erythrocytes, SYBR Green DNA, 72 h; series mostly up to 28.7 µM
# In short: as §1
# [3] = as above; conditions: P. falciparum in erythrocytes, SYBR Green DNA, 72 h
# In short: as §1
# 3D7 = assay: as above; conditions: P. falciparum in erythrocytes, SYBR Green DNA, 72 h; series mostly up to 28.7 µM
# In short: as §1
# AA1029 = assay: as above; conditions: P. falciparum in erythrocytes, SYBR Green DNA, 72 h; series mostly up to 28.7 µM
# In short: as §1
# AS120 = assay: as above; conditions: P. falciparum in erythrocytes, SYBR Green DNA, 72 h; series mostly up to 28.7 µM
# In short: as §1
# ATS95 = assay: as above; conditions: P. falciparum in erythrocytes, SYBR Green DNA, 72 h; series mostly up to 28.7 µM
# In short: as §1
# C2A = assay: as above; conditions: P. falciparum in erythrocytes, SYBR Green DNA, 72 h; series mostly up to 28.7 µM
# In short: as §1
# [4] = measured here: PEO1 parental Z-AUC
# [5] = TFE3-RCC UOK109 viability, measured here: UOK109 Z-AUC
# [6] = TFE3-RCC viability, measured here: UOK124 Z-AUC
# [7] = TFE3-RCC viability, measured here: UOK145 Z-AUC
# [8] = at 28.7 µM (top of the series), parasite line A
# [9] = at 28.7 µM (top of the series), parasite line B
structure (smiles),measurement,setting,value
CC(C)(C)NC(=O)Nc1cccc(Nc2ncc(F)c(NC(C)(C)CO)n2)c1,Z-AUC,[1],-0.707 (inactive)
same,Z-AUC,[1]; [4],-1.21
same,Z-AUC,[1]; measured here: PEO4 Z-AUC,-1.05
same,z-score,[2]; [5],1.09
same,z-score,[2]; [6],-0.121
same,z-score,[2]; [7],0.237
Nc1ncnc2c1ncn2[C@@H]1O[C@H](CO)C[C@@H]1O,z-score,[2]; [5],0.12
same,z-score,[2]; [6],0.223
same,z-score,[2]; [7],0.00458
CC(=O)O[C@]1(C(C)=O)CC[C@H]2[C@@H]3C=C(Cl)C4=CC(=O)[C@@H]5C[C@@H]5[C@]4(C)[C@H]3CC[C@@]21C,Z-AUC,[1],0.151 (inactive)
same,Z-AUC,[1]; [4],0.0304
same,Z-AUC,[1]; measured here: PEO4 Z-AUC,0.0664
same,Potency,7G8,11.2 µM (active)
same,Potency,ATS189,inactive
CC(=O)N[C@@H](CS)C(=O)O,Z-AUC,[1],0.621 (inactive)
same,Z-AUC,[1]; [4],0.869
same,Z-AUC,[1]; measured here: PEO4 Z-AUC,0.504
same,"activity, negative = inhibition",[3]; [8],-3.7% (inactive)
same,"activity, negative = inhibition",[3]; [9],16.4% (inactive)
same,outcome,3D7,inactive
same,Potency,7G8,inactive
same,outcome,AA1029,inactive
same,Potency,AS120,inactive
same,Potency,ATS189,inactive
same,outcome,ATS95,inactive
same,outcome,C2A,inactive
Clc1ccc(Cn2c(CN3CCCC3)nc3ccccc32)cc1,Z-AUC,[1],1.16 (inactive)
same,Z-AUC,[1]; [4],0.912
same,Z-AUC,[1]; measured here: PEO4 Z-AUC,1.11
same,"activity, negative = inhibition","[3]; at 12.8 µM (top of the series), parasite line A",5.36% (inactive)
same,outcome,3D7,inactive
same,Potency,7G8,3.16 µM (active)
same,outcome,AA1029,inactive
same,Potency,AS120,inactive
same,Potency,ATS189,inactive
same,outcome,ATS95,inactive
same,outcome,C2A,inactive
CC=CC(=O)N(CC)c1ccccc1C,z-score,[2]; [5],1.15
same,z-score,[2]; [6],0.231
same,z-score,[2]; [7],0.523
Cc1ccccc1C(C(=O)NC1CCCCC1)N(C(=O)Cn1ccnc1C)c1cccc(F)c1 (stereo unspecified),Z-AUC,[1],0.113 (inactive)
same,Z-AUC,[1]; [4],0.941
same,Z-AUC,[1]; measured here: PEO4 Z-AUC,0.654
same,z-score,[2]; [5],0.6
same,z-score,[2]; [6],0.139
same,z-score,[2]; [7],0.682
O=C(O)c1c(Cl)c(Cl)c(Cl)c(Cl)c1-c1c2cc(I)c(=O)c(I)c-2oc2c(I)c(O)c(I)cc12,Z-AUC,[1],0.15 (inactive)
same,Z-AUC,[1]; [4],0.353
same,Z-AUC,[1]; measured here: PEO4 Z-AUC,0.104
same,"activity, negative = inhibition",[3]; [8],1.68% (inactive)
same,"activity, negative = inhibition",[3]; [9],2.35% (inactive)
same,outcome,3D7,inactive
same,Potency,7G8,inactive
same,outcome,AA1029,inactive
same,Potency,AS120,inactive
same,Potency,ATS189,inactive
same,outcome,ATS95,inactive
same,outcome,C2A,inactive
CN(C)c1cc(NC(=O)CNC(C)(C)C)c(O)c2c1C[C@@H]1C[C@H]3[C@H](N(C)C)C(=O)C(C(N)=O)=C(O)[C@@]3(O)C(=O)C1=C2O,z-score,[2]; [5],1.85
same,z-score,[2]; [6],0.166
same,z-score,[2]; [7],0.881
CCCNC(=O)NS(=O)(=O)c1ccc(Cl)cc1,"activity, negative = inhibition",[3]; [8],14.4% (inactive)
same,"activity, negative = inhibition",[3]; [9],10.3% (inactive)
same,outcome,3D7,inactive
same,Potency,7G8,inactive
same,outcome,AA1029,inactive
same,Potency,AS120,inactive
same,Potency,ATS189,inactive
same,outcome,ATS95,inactive
same,outcome,C2A,inactive
CCC(CC)[C@H](NC(C)=O)[C@@H]1[C@H](O)[C@@H](C(=O)O)C[C@@H]1N=C(N)N,z-score,[2]; [5],0.127
same,z-score,[2]; [6],-0.172
same,z-score,[2]; [7],-0.0122
O=C(O)C=Cc1ccc(O)c(O)c1,z-score,[2]; [5],1.03
same,z-score,[2]; [6],0.19
same,z-score,[2]; [7],0.564
COc1ccccc1N1CCN(CCCNc2cc(=O)n(C)c(=O)n2C)CC1,"activity, negative = inhibition",[3]; [8],-3.41% (inactive) and -6.84% (inactive)
same,"activity, negative = inhibition",[3]; [9],-11.7% (inactive) and -0.932% (inactive)
same,outcome,3D7,inactive
same,Potency,7G8,inactive
same,outcome,AA1029,inactive
same,Potency,AS120,inactive
same,Potency,ATS189,inactive
same,outcome,ATS95,inactive
same,outcome,C2A,inactive
O=C(O)Cc1cccc2ccccc12,"activity, negative = inhibition",[3]; [8],12.1% (inactive)
same,"activity, negative = inhibition",[3]; [9],6.39% (inactive)
same,outcome,3D7,inactive
same,Potency,7G8,inactive
same,outcome,AA1029,inactive
same,Potency,AS120,inactive
same,Potency,ATS189,inactive
same,outcome,ATS95,inactive
same,outcome,C2A,inactive
OC[C@H]1O[C@@H](n2cnc3c2NC=NC[C@@H]3O)C[C@H]1O,z-score,[2]; [5],0.518
same,z-score,[2]; [6],0.532
same,z-score,[2]; [7],0.196
CC(=O)c1ccc(S(=O)(=O)NC(=O)NC2CCCCC2)cc1,"activity, negative = inhibition",[3]; [8],3.57% (inactive)
same,"activity, negative = inhibition",[3]; [9],7.49% (inactive)
same,outcome,3D7,inactive
same,Potency,7G8,inactive
same,outcome,AA1029,inactive
same,Potency,AS120,inactive
same,Potency,ATS189,inactive
same,outcome,ATS95,inactive
same,outcome,C2A,inactive
NCCS,"activity, negative = inhibition",[3]; [8],9.12% (inactive)
same,"activity, negative = inhibition",[3]; [9],7.21% (inactive)
same,outcome,3D7,inactive
same,Potency,7G8,inactive
same,outcome,AA1029,inactive
same,Potency,AS120,inactive
same,Potency,ATS189,inactive
same,outcome,ATS95,inactive
same,outcome,C2A,inactive
C[C@@H](O)[C@H]1C(=O)N2C(C(=O)O)=C(S[C@@H]3CN[C@H](C(=O)N(C)C)C3)[C@H](C)[C@H]12,"activity, negative = inhibition",[3]; [8],10.4% (inactive)
same,"activity, negative = inhibition",[3]; [9],13.7% (inactive)
same,outcome,3D7,inactive
same,Potency,7G8,inactive
same,outcome,AA1029,inactive
same,Potency,AS120,inactive
same,Potency,ATS189,inactive
same,outcome,ATS95,inactive
same,outcome,C2A,inactive
O=C1Nc2ccc(Cl)cc2C(C#CC2CC2)(C(F)(F)F)O1 (stereo unspecified),"activity, negative = inhibition",[3]; [8],-18.6% (inactive)
same,"activity, negative = inhibition",[3]; [9],0.376% (inactive)
same,outcome,3D7,inactive
same,Potency,7G8,11.2 µM (active)
same,outcome,AA1029,inactive
same,Potency,ATS189,inactive
same,outcome,ATS95,inactive
same,outcome,C2A,inactive
CCOC(=O)O[C@]1(C(=O)OCCl)CC[C@@H]2[C@H]3CCC4=CC(=O)C=C[C@]4(C)[C@@H]3[C@@H](O)C[C@@]21C,z-score,[2]; [5],0.509
same,z-score,[2]; [6],0.837
same,z-score,[2]; [7],2.11
same,"activity, negative = inhibition",[3]; [8],-7.57% (inactive)
same,"activity, negative = inhibition",[3]; [9],4.48% (inactive)
same,outcome,3D7,inactive
same,outcome,AA1029,inactive
same,Potency,AS120,inactive
same,Potency,ATS189,inactive
same,outcome,ATS95,inactive
same,outcome,C2A,inactive
Cc1cccc(C)c1OCC(C)N (stereo unspecified),"activity, negative = inhibition",[3]; [8],7.67% (inactive)
same,"activity, negative = inhibition",[3]; [9],-7.13% (inactive)
same,outcome,3D7,inactive
same,Potency,ATS189,inactive
same,outcome,C2A,inactive
C[C@H]1[C@H](NC(=O)C(=NOC(C)(C)C(=O)O)c2csc(N)n2)C(=O)N1S(=O)(=O)O,z-score,[2]; [5],1.25
same,z-score,[2]; [6],0.648
same,z-score,[2]; [7],1.65
